According to PubChem BioAssay (Tox21):
Results filed as inconclusive are left out. Entries that show only a call come without a potency. Values without a mark were called inactive. Calls of active or inactive are those of the source. Calls follow the shape of the full dose curve.

Test: qHTS assay for small molecules that induce genotoxicity in human embryonic kidney cells expressing luciferase-tagged ATAD5 - cell viability (AID 651634); also: nearly all actives have a fitted effect of over 25% in size
Conditions: HEK293T ATAD5-luc cells viability, CellTiter-Fluor, 15.5 h; series mostly up to 83.3 µM
From the text: National Center for Advancing Translational Sciences [NCATS]
NIH Chemical Genomics Center [NCGC]
U.S. Environmental Protection Agency [EPA]
National Institutes of Environmental Health Sciences [NIEHS]
National Toxicology Program [NTP]
U.S. Food and Drug Administration [FDA]
Enhanced Level of Genome Instability Gene 1 (ELG1; human ATAD5) protein levels increase in response to various types of DNA damage. Using a luciferase reporter-gene tagged with ElG1, a cell-based assay [developed by Kyungjae Myung, NHGRI, NIH] was used to measure the induction of ATAD5 in human embryonic kidney cells (HEK293T). So, increase in luciferase activity can be used to identify the compounds that cause genetic stress. In addition to genotoxicity, these cells were also used to test for cytotoxicity by measuring the protease activity within live cells.
Tox21 Assay Protocol Summary:
For cytotoxicity screening, 2,000 cells in 5 uL/well were dispensed into white, solid-bottom 1536-well plates using a Multidrop Combi (Thermo Scientific) dispenser. Following transfer of 23 nL compound or DMSO vehicle by a pin tool, the plates were incubated 15.5 hr at 37C and 5% CO2. 1 ul CellTiter-Fluor reagent (Promega, Madison, WI) was then added to each plate and following 30 min incubation at 37C, fluorescence intensity was quantified on a ViewLux CCD-based plate reader.
Potency is read from the fitted curve at half-maximal effect.

Row | SMILES | Potency | activity, negative = cytotoxicity
1 | CCCCCCC(O)CCCCCCCCCCC(=O)OC (stereo not given) | inactive | 
2 | Cc1ccc(N(CCO)CCO)cc1 | inactive | 
3 | OCC(CO)n1cnc(-c2ccc(F)cc2)c1-c1ccnc(Oc2ccccc2)n1 | inactive | 
4 | Cc1ccc(Nc2c(F)cccc2Cl)c(CC(=O)O)c1 | inactive | 
5 | O=C(O)c1cccc(C[C@@H]2COc3ccc(OCc4nc5cc(F)ccc5s4)cc3[C@@H]2O)c1 | inactive | 
6 | CC(C)OC(=O)c1ccccc1C(=O)OC(C)C | inactive | 
7 | C=CCOC(=O)COCCC(C)C | inactive | 
8 | Nc1ccc(NC(=O)c2ccc(N)cc2)cc1 | inactive | 
9 | CCCCCc1ccco1 | inactive | 
10 | Cc1c[nH]c2ccccc12 | inactive | 
11 | CN=C(N)NC(=O)Nc1c(C)cccc1C | inactive | 
12 | CCCCC[C@H](O)/C=C/[C@H]1[C@H](O)CC(=O)[C@@H]1C/C=C\CCCC(=O)O | inactive | 
13 | c1ccc(CCCc2ccncc2)cc1 | inactive | 
14 | CCN(CC)CCNC(=O)c1cc(Cl)c(N)cc1OC | inactive | 
15 | O=C(NS(=O)(=O)/C=C/c1ccccc1)c1ccc(F)cc1Cl | inactive | 
16 | CCN(CC)CCOc1ccccc1C(=O)CCc1ccccc1 | inactive | 
17 | O=C1OC[C@H](Cc2cccc(O)c2)[C@H]1Cc1cccc(O)c1 | inactive | 
18 | O=C(CCS)OCC(COC(=O)CCS)(COC(=O)CCS)COC(=O)CCS | inactive | 
19 | CN1C(CSCC(F)(F)F)Nc2cc(Cl)c(S(N)(=O)=O)cc2S1(=O)=O (stereo not given) | inactive | 
20 | CC(C(=O)O)c1ccc(C(=O)c2cccs2)cc1 (stereo not given) | inactive | 

Row | SMILES | Potency | activity, negative = cytotoxicity
21 | CC(C)(C)S | inactive | 
22 | SCCc1cnccn1 | inactive | 
23 | C=C(C)C(=O)OCCC(F)(F)C(F)(F)C(F)(F)C(F)(F)C(F)(F)C(F)(F)F | inactive | 
24 | CCCCCCCCCCCCCOS(=O)(=O)O | inactive | 
25 | CC(=O)OCC(=O)[C@@]1(OC(C)=O)[C@@H](C)C[C@H]2[C@@H]3C[C@H](F)C4=CC(=O)C=C[C@]4(C)[C@@]3(F)[C@@H](O)C[C@@]21C | inactive | 
26 | O=S(=O)(Cl)c1c(Cl)cccc1Cl | inactive | 
27 | CC(C)(C)CCCCCCOC(=O)c1ccccc1C(=O)OCCCCCCC(C)(C)C | inactive | 
28 | Cc1ccc2c(c1[N+](=O)[O-])C(=O)c1ccccc1C2=O | inactive | 
29 | CC(=O)OCC1=C(C(=O)O)N2C(=O)[C@@H](NC(=O)CSc3ccncc3)[C@H]2SC1 | inactive | 
30 | C[C@H](CS)C(=O)N1CCC[C@H]1C(=O)O | inactive | 
31 | COc1cc(NCc2ccc3nc(N)nc(N)c3c2C)cc(OC)c1OC | inactive | 
32 | Nc1ccc(N=Nc2ccc(N)cc2)cc1 | 27.3 µM (active) | 
33 | CC1CCCC(=O)C1=O (stereo not given) | inactive | 
34 | CC(CO)(CO)C(=O)O | inactive | 
35 | CC1=CC[C@@H]2C[C@H]1C2(C)C |  | -7.96% [at 17.9 µM]
36 | CCCCCCCCCCCCCCCC(=O)OCC | inactive | 
37 | FC(F)(F)C(F)(F)C(F)(F)C(F)(F)CCI | inactive | 
38 | O=P(O)(O)Oc1ccccc1 | inactive | 
39 | CSCC[C@H](NC(=O)[C@H](Cc1c[nH]c2ccccc12)NC(=O)CCNC(=O)OC(C)(C)C)C(=O)N[C@@H](CC(=O)O)C(=O)N[C@@H](Cc1ccccc1)C(N)=O | inactive | 
40 | CC(=O)Oc1cccc(O)c1 | inactive | 
